# Rows were chosen to be rich in hits. Some 2.9% of all compounds tested hit in one or more screens of this group.
# 12-LOX inh: inhibitors of human 12S-lipoxygenase ALOX12; Potency, µM (highest dose often 108 µM), inactives show top-dose activity change, negative = inhibition, actives largely listed as inhibitors; 580,000 tested, 1.1% active; purified 12hLO, xylenol orange hydroperoxide absorbance; P18054; further: potency means the concentration at half of the fitted maximal effect; on the % scale 0 is the no-effect control and ±100 the full control effect
#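 Purified human 12hLO at 150 nM in 25 mM Hepes, 0.01% Triton X-100, pH 7.0, preincubated 15 min at room temperature with compound. Reaction started with 40 uM arachidonic acid, 30 min at room temperature. Hydroperoxide measured by Fe-xylenol orange, 573/405 nm absorbance ratio.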
# POLK inh: inhibitors of human DNA polymerase kappa. purified Pol kappa, fluorescent DNA synthesis assay, 10 min. AID 588579. Potency, µM (titrated, usually from 107 µM), for the others: at the highest dose activity, negative = inhibition, hits mostly inhibitors. 400,000 tested, 0.53% active. Q9UBT6; further: potency means the concentration at half of the fitted maximal effect; on the % scale 0 is the no-effect control and ±100 the full control effect
#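 10 nM Pol kappa preincubated 15 min at room temperature with compounds, then reaction started with substrate at 50 nM final. Fluorescence read kinetically at 0 and 10 min; buffer-only wells served as negative control.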
# POLH inh: inhibitors of human DNA polymerase eta; recombinant Pol eta, fluorescent DNA replication assay; Potency, µM (series often up to 114 µM), inactives show at the highest dose activity change, negative = inhibition, usual class: inhibitors; AID 588591; 390,000 tested, 1.2% active; further: potency means the concentration at half of the fitted maximal effect; on the % scale 0 is the no-effect control and ±100 the full control effect
# Target sequence (Q9Y253 whole entry, looked up): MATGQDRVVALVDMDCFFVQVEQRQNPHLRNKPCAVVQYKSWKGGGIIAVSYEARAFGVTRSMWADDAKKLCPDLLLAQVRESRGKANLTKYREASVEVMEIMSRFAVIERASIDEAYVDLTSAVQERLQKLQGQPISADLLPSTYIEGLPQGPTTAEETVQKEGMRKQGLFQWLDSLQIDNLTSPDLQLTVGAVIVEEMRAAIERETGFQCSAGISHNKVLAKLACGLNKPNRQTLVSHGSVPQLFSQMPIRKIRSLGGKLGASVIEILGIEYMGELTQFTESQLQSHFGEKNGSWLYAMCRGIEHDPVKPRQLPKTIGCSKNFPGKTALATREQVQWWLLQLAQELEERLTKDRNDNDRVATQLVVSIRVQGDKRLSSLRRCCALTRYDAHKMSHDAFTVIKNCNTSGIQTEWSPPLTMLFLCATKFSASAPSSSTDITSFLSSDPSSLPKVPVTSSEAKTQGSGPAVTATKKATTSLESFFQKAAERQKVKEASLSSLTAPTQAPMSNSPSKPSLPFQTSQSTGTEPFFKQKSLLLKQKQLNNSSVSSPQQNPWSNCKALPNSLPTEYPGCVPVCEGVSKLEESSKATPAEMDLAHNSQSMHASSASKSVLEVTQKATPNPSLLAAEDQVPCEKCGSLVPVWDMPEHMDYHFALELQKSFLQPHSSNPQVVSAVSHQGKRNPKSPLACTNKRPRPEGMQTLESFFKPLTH
#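 Pol eta (10 nM) was preincubated with compounds for 15 min at room temperature, after which fluorescent replication substrate (50 nM final) was added to start the reaction. Fluorescence was read kinetically at 0 and 10 min.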
# Pol beta inh: DNA polymerase beta (human) inhibition | 340,000 tested, 1.3% active | Potency, µM (highest dose often 114 µM), inactives show at the top dose activity change, negative = inhibition, hits mostly inhibitors | P06746 | Pol beta primer extension/strand displacement, fluorescence kinetic; further: potency means the concentration at half of the fitted maximal effect; on the % scale 0 is the no-effect control and ±100 the full control effect
#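 10 nM enzyme + cpd, 15 min RT; start with substrate 50 nM final; read 0 min and after 10 min RT. Corrected, normalized data; 4-parameter Hill curve fit.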
# Pol iota inh: blocks human DNA polymerase iota activity. Q9UNA4. Pol iota fluorescent replication assay, 10 min. Potency, µM (highest dose often 115 µM), for inactives: at the highest dose activity, negative = inhibition, usual class: inhibitors. 390,000 tested, 1% active. AID 588590; further: potency means the concentration at half of the fitted maximal effect
#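 Fluorescent replication assay read twice, at 0 min and 10 min after adding 50 nM (final) substrate. Enzyme (10 nM) and compounds were first incubated 15 min at room temperature; enzyme-free buffer wells were negative controls.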
# PI5P4Ka inh: blocks human PI5P4K alpha kinase activity; PI5P4Kalpha enzyme, ADP-Glo luminescence, 60 min; stronger effect = lower value; 330,000 tested, 1.2% active; P48426; AID 652105; max response, %; active means max response of -50% or lower; inconclusive means between -30% and -50%; inactive means -30% or higher; further: value at the top dose of about 77 µM; on the % scale 0 is the no-effect control and ±100 the full control effect
#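 Luminescence from ADP-Glo served as readout of PI5P4Kalpha activity in a qHTS format. Reaction: enzyme, substrate, compound, ATP at 5 microM final, 60 min at RT.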
# * = called active by the depositor; ? = inconclusive; / = not tested or not shown; ! = a repeat was not active. Unless noted, the call rests on the fitted dose curve; in most records, active means well fitted inhibition curve with a large enough effect; inconclusive means small, poorly fitted or top-dose-only effect, or another doubt; inactive means no such curve, though single readings can be large or run the other way.
SMILES,12-LOX inh,POLK inh,POLH inh,Pol beta inh,Pol iota inh,PI5P4Ka inh
O=C(c1ccco1)N1CCN(CCCCOc2cccc3ccccc23)CC1,44.7µM*,-3.4%,-20.5%,-1.4%,9.7%,-2.3
COc1ccc(NS(=O)(=O)c2ccc(NC(=S)NC(=O)c3ccc(Br)cc3)cc2)nn1,25.1µM*,-39.0%,0.4%,18.3%,10.4%,-11.3
CCN(/C=N/c1sc2c(c1C#N)CCCCC2)CC,44.7µM*,-22.2%,-9.1%,4.3%,11.4%,-5.7
CCOc1cc(CNC(=O)c2ncoc2-c2cccs2)cc(OCC)c1OCC,16.2%,/,/,/,/,/
COc1cccc2oc(SC)cc(=O)c12,/,-8.9%,/,/,/,/
Cc1ccc(-n2sc3cc(F)ccc3c2=O)c(C)c1,0.398µM*,/,-12.6%,/,/,-87.2*
C/C(=N\NC(=O)C1CC1)c1cccc(NC(=O)c2cccc(Cl)c2)c1,/,/,/,3.9%,/,/
CCOC(=O)N1CCN(C2=C(NS(=O)(=O)c3ccc(NC(C)=O)cc3)C(=O)c3ccccc3C2=O)CC1,?,-10.3%,-4.8%,?,6.31µM*,0.3
CN(C)CCCN=c1cc(-c2ccccc2)oc2ccc(Cl)cc12,35.5µM*,-15.5%,-4.0%,-5.9%,-6.7%,13.2
Cc1cc(OC(=O)c2ccccc2Cl)c([N+](=O)[O-])c(=O)[nH]1,39.8µM*,8.2%,-10.1%,41.8%,-27.2%,-4.9
O=C(Nc1nncs1)c1cc2c(s1)CCC2,?,-1.1%,-2.1%,-10.1%,-3.7%,-9.6
NC(=O)C1CCN(CC(=O)Nc2nccs2)CC1,?,-10.1%,-8.9%,-3.4%,89.1µM*,0.4
CCOC(=O)CCc1c(C)[nH]n(-c2nc3ccccc3[nH]2)c1=O,-1.2%,/,/,/,/,/
COC(=O)c1sc(N2C(=O)C(O)=C(C(=O)c3ccc(C)o3)C2c2ccc([N+](=O)[O-])cc2)nc1C (configuration not stated),?,-10.2%,?,2.9%,7.1%,-82.9*
Cc1ccc(-c2cc(C(=O)O)c3cc(Cl)ccc3n2)o1,7.94µM*!,/,/,/,/,/
CCc1ccc(Nc2n[n+](-c3ccccc3)c(-c3c(Cl)cccc3Cl)s2)cc1,?,-1.7%,-7.3%,13.3%,-18.7%,-79.8*
CCN(CC)CCOC(=O)c1ccc(N/C=C(/C#N)c2nc(-c3ccc4c(c3)OCO4)cs2)cc1,-16.5%,1.3%,-10.9%,?,3.5%,-53.0*
C#CCOCCOCCOCCNc1nc(N2CCN(C(=O)CCCCCCCCCCNC(=O)[C@H](CCCCN)n3cc(C[C@@H](C)CC)nn3)CC2)nc(N2CCN(C(=O)CCCCCCCCCCNC(=O)[C@H](CCCCN)n3cc(C[C@@H](C)CC)nn3)CC2)n1,/,-2.6%,79.4µM*,/,20.3%,-51.7*
C/C(=N\NC(=S)NCc1ccccc1)c1ccc(C)o1,15.8µM*,-10.9%,-9.3%,-23.6%,22.2%,0.4
COc1ccccc1CNC(=O)c1cccc(N(C)C)c1,1.78µM*,10.3%,-14.0%,33.8%,-5.9%,8.1
CCN(CC)c1ncnc2c1sc1nc(-c3ccco3)c3c(c12)CC(C)(C)OC3,-24.3%,/,/,/,/,/
COc1ccc(-c2nc(C#N)c(N3CCN(Cc4ccccc4)CC3)o2)cc1OC,4.0%,/,/,/,/,/
